Bioassay records: PubChem BioAssay, National Center for Advancing Translational Sciences (NCATS)
Shiga inhibitor = blocks Shiga toxin action in Vero cells; AID 2315; hit rate 9.2% among 290,000; inhibition, % at 38.7 µM; Vero cells, Shiga toxin protein synthesis inhibition reporter; in the data active means inhibition mostly above about 28%, no sharp cut-off; inactive means mostly below about 43%; further: 0% is about no effect
Lassa entry inh = blocks Lassa virus binding to or entry into cells; Lassa virus pseudotype entry inhibition, cell reporter; Potency, µM (series often up to 37.9 µM), inactives show at the highest dose activity change, negative = inhibition, usual class: inhibitors; hit rate 1.2% among 300,000; AID 540256; calls by dose curve; tested in HEK293 cells; further: potency means the concentration at half of the fitted maximal effect; on the % scale 0 is the no-effect control and ±100 the full control effect; nearly all actives have a fitted effect of over 50% in size
MARV entry inh = inhibitors of Marburg virus binding or cell entry. Marburg virus pseudotyped entry inhibition, cell reporter. Potency, µM (titrated, usually from 37.8 µM), for inactives: at the highest dose activity change, negative = inhibition, actives largely listed as inhibitors. hit rate 1.8% among 300,000; calls by dose curve; tested in HEK293 cells; further: potency means the concentration at half of the fitted maximal effect; on the % scale 0 is the no-effect control and ±100 the full control effect
AMA1-RON2 inh = inhibitors of Plasmodium falciparum AMA1-RON2 interaction; AlphaScreen AMA1-biotinylated RON2 peptide binding; AID 720542; Potency, µM (highest dose often 58.2 µM), for the others: at the top dose activity change, negative = inhibition, usual class: inhibitors; hit rate 0.2% among 360,000; active means well fitted inhibition curve with a large enough effect; inconclusive means small, poorly fitted or top-dose-only effect; inactive means no such curve, though single readings can be large or run the other way;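 further: potency means the concentration at half of the fitted maximal effect; 0% = vehicle wells and -100% = peptide control; nearly all actives have a fitted effect of over 45% in size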
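AMA1 (3D7) with his tag at 25 nM final met compounds first, then biotinylated RON2 peptide at 25 nM; detection used donor plus acceptor beads, 10 µg/mL apiece, read by AlphaScreen after 30 min at room temperature.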
CHX counter-1 = affects cycloheximide protein synthesis inhibition readout, counter-screen | max response, % | hit rate 12% among 300,000 | cell reporter, cycloheximide protein synthesis inhibition counterscreen; in the data active means max response mostly above about 13%, no sharp cut-off; inactive means mostly below about 14%; further: read at 38.3 µM for the half of the compounds with a filed dose; 0% is about no effect
CHX counter-2 = protein synthesis counter-screen activity for Shiga toxin hits; hit rate 3% among 510; Cycloheximide counterscreen, protein synthesis reporter, Shiga toxin assay; Potency, µM (top dose mostly 38.3 µM), inactives show at the top dose activity (activation), most hits filed as activators; AID 2318; shares compounds with Shiga inhibitor; calls by dose curve; further: potency means the concentration at half of the fitted maximal effect; 0% is about no effect
The depositor's hits bear a star; [ ] = dose if it differs, or a comment. Many of the other results were omitted from the sample, so hits are more common in it than they were.

`Cc1c(C(=O)N2CCCC2)oc2c1-c1[nH]ncc1CC2` gave Shiga inhibitor 22, Lassa entry inh -39%, MARV entry inh inconclusive, AMA1-RON2 inh -24% and CHX counter-1 -3.
Screening CN1CCN(Cc2ccc(N)cc2)CC1 returned Shiga inhibitor 27*, AMA1-RON2 inh -7%, CHX counter-1 8 and CHX counter-2 1%.
Screening Cc1ccsc1CN(C)C(=O)CN1C(=O)NC(c2ccccc2)(c2ccccc2)C1=O returned AMA1-RON2 inh -7%.
`COc1ccccc1C(=O)NNC(=O)c1ccc2ccccc2c1` gave AMA1-RON2 inh 81%, CHX counter-1 1 and CHX counter-2 -1%.
`Cc1ccc(NC(=O)OCCN2CCN(Cc3ccccc3)CCC2=O)cc1` gave Shiga inhibitor -18, Lassa entry inh -3%, MARV entry inh -25%, AMA1-RON2 inh -7% and CHX counter-1 0.
For COCC(=O)N1c2nc(-c3ccco3)nn2C2(CCCCC2)[C@@H]2CCCC[C@@H]21 the results were Lassa entry inh -12%[46.1 µM] and MARV entry inh -19%[46.1 µM].
Screening COC(=O)c1c(NC(=O)c2ccn(C)n2)sc2c1CCC2 returned Shiga inhibitor 40*, AMA1-RON2 inh 20%, CHX counter-1 5 and CHX counter-2 inconclusive.
CCN(C(=O)COC(=O)CNC(=O)c1ccc(Cl)cc1Cl)c1c(N)n(Cc2ccccc2)c(=O)[nH]c1=O was read as AMA1-RON2 inh 0%.
For COc1ccc(NC(=O)CSC2=Nc3ccccc3C3=NC(CC(=O)NCc4ccc(F)cc4)C(=O)N23)cc1 (centres undefined) the results were Lassa entry inh 5%[46.1 µM].
Screening Cc1cc(C)n(-c2cc(N3CCOCC3)ncn2)n1 returned Shiga inhibitor 31*, AMA1-RON2 inh 76%, CHX counter-1 -2 and CHX counter-2 -4%.
Screening CC(C)CC1=C/C(=C/c2ccc(-c3ccccc3)o2)C(=O)O1 returned Shiga inhibitor 40*, Lassa entry inh -2%, MARV entry inh inconclusive, AMA1-RON2 inh -9%, CHX counter-1 9 and CHX counter-2 0%.
For CCNc1c(NC(=O)c2cccs2)c(=O)oc2ccccc12 the results were Shiga inhibitor 30*, Lassa entry inh 6%, MARV entry inh 1%[46.1 µM], AMA1-RON2 inh -10%, CHX counter-1 2 and CHX counter-2 1%.
Screening Cc1cc(NC(=O)CSc2nnc(N)s2)c([N+](=O)[O-])cc1C returned Shiga inhibitor 16, Lassa entry inh 24%, MARV entry inh 1%[46.1 µM], AMA1-RON2 inh 80% and CHX counter-1 7.
Screening Cc1ccc(Cn2c(C)c3cnn(CC(=O)N4CCN(c5cc(C)ccc5C)CC4)c(=O)c3c2C)cc1 returned Lassa entry inh -26%[46.1 µM] and MARV entry inh inconclusive.
CCOC(=O)c1cccc(NC(=O)c2ccc(-n3cnnn3)cc2)c1 was read as Lassa entry inh -3%[46.1 µM], MARV entry inh 7%[46.1 µM] and AMA1-RON2 inh 15%.
CCCCc1nc2ccccc2n2c(-c3ccc(C)cc3)c3c(=O)n(C)c(=O)n(C)c3c12 was read as Lassa entry inh inconclusive and MARV entry inh -2%[46.1 µM].
Screening O=C(Nc1cccc(-c2csc(Nc3ccc(Cl)cc3)n2)c1)c1ccccc1 returned Shiga inhibitor 29*, AMA1-RON2 inh -14%, CHX counter-1 2 and CHX counter-2 inconclusive.
CCCCNS(=O)(=O)c1cc(-c2nn(C)c(=O)c3ccccc23)ccc1C was read as Shiga inhibitor -5, Lassa entry inh inconclusive, MARV entry inh inconclusive, AMA1-RON2 inh -8% and CHX counter-1 2.
COC(=O)c1ccc(-c2noc(CN(C)Cc3ccncc3C)n2)cc1 was read as Shiga inhibitor 40*, AMA1-RON2 inh 19%, CHX counter-1 3 and CHX counter-2 0%.
Screening N=c1c(S(=O)(=O)c2ccc(Cl)cc2)cc2c(=O)n3ccccc3nc2n1C1CCCCC1 returned Shiga inhibitor active, Lassa entry inh -7%[46.1 µM], MARV entry inh 18%[46.1 µM], AMA1-RON2 inh 5%, CHX counter-1 14 and CHX counter-2 -1%.
Screening O=C(NCC(=O)N1CCCC(C(F)(F)F)C1)c1ccc(Oc2ccccc2)cc1 (centres undefined) returned Shiga inhibitor 21*, AMA1-RON2 inh -3%, CHX counter-1 20 and CHX counter-2 -1%.
O=C/C=C/c1ccccc1 was read as Shiga inhibitor 64*, AMA1-RON2 inh 7%, CHX counter-1 16 and CHX counter-2 inconclusive.
Screening CCc1ccc2c(c1)NC(=O)C2(C)Cc1ccc(F)cc1 (centres undefined) returned AMA1-RON2 inh 0%.
Screening CCCC[C@@H]1C[C@H]1[C@@H](NC(=O)c1ccco1)c1ccc(Cl)cc1 returned Shiga inhibitor 84*, Lassa entry inh -4%, MARV entry inh -8%, AMA1-RON2 inh -1%, CHX counter-1 12 and CHX counter-2 2%.
`CC(C)CNC(=O)c1ccc(Cl)c(NC(=O)COc2ccccc2)c1` gave Shiga inhibitor -1 and CHX counter-1 -2.
CC(=O)CSc1ncnc2sc3c(c12)CCC3 was read as Shiga inhibitor 33, Lassa entry inh 1%, MARV entry inh 1%, AMA1-RON2 inh 2% and CHX counter-1 5.
`COc1ccccc1Nc1cc(C(=O)N2CCc3ccccc3C2)c2ccccc2n1` gave Shiga inhibitor 30*, CHX counter-1 11 and CHX counter-2 1%.
Screening CN(C)C(CNC(=O)c1ccc2ccccc2c1)c1ccco1 (centres undefined) returned Shiga inhibitor 77*, Lassa entry inh 13%, MARV entry inh 8%[46.1 µM], AMA1-RON2 inh 1% and CHX counter-1 32*.
O=C(COc1ccc(S(=O)(=O)N2CCCC2)cc1)NCc1ccccn1 was read as Shiga inhibitor -8, Lassa entry inh 17%[46.1 µM], MARV entry inh 4%[46.1 µM], AMA1-RON2 inh 6% and CHX counter-1 -5.
`COc1ccc(OCC(=O)Nc2ccccc2OC(F)F)cc1` gave Shiga inhibitor 8, Lassa entry inh 7%, MARV entry inh 0%, AMA1-RON2 inh -3% and CHX counter-1 9.6*.
C=CC[C@@H]1C=CC(O/N=C/C[C@@H]2C=C[C@H](OC(C)=O)[C@@H](COC(C)=O)O2)[C@@H](CO)O1 (some centres undefined) was read as MARV entry inh 4%[14.2 µM].
CC1(C)Cc2c(cnn2-c2ccccc2)C(NC(=O)CCN2CCCCO2)C1 (centres undefined) was read as Shiga inhibitor 26*, AMA1-RON2 inh -11%, CHX counter-1 4 and CHX counter-2 1%.
